Test results as given in PubChem BioAssay (NCI).
Several values for one entry are separate records, joined by “and”; a condition that tells them apart may be missing. Identical values can stand only once. The panel holds about 83,000 compounds, 20% with a hit somewhere; the sample as a whole holds those more often.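 48-hour exposure, single concentration, 96-well plates; percent growth endpoint where 0 means no net growth. Active: below 10.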 Activity calls are given as the source filed them.

How the values were obtained:
Assay in all cases: NCI-60 one-dose screen, 48 h (100 = growth as untreated, 0 = no growth, -100 = all killed)
Conditions in all cases: 10 µM unless noted
DU-145 prostate = system: DU-145 prostate
K-562 leukemia = system: K-562 leukemia
MALME-3M melanoma = system: MALME-3M melanoma
MDA-MB-231 breast = system: MDA-MB-231 breast
RXF 393 renal = system: RXF 393 renal
SF-268 CNS = system: SF-268 CNS
SF-295 CNS = system: SF-295 CNS
SF-539 CNS = system: SF-539 CNS
UACC-257 melanoma = system: UACC-257 melanoma
M14 melanoma = system: M14 melanoma

Measured: growth

C=C(C)[C@@H]1CC[C@]2(C)[C@H](CC(=O)N[C@H]3[C@@H]4C[C@](C)(C(=O)OC)CC[C@]4(C)CC[C@]32C)[C@@]1(C)CCC#N
inactive: DU-145 prostate 94.4% | K-562 leukemia 50.3% | MALME-3M melanoma 86.7% | MDA-MB-231 breast 79.7% | RXF 393 renal 83% | SF-268 CNS 81.2% | SF-295 CNS 81.2% | SF-539 CNS 95.9% | UACC-257 melanoma 83.7% | M14 melanoma 86.8%

Nc1ccc(-c2nc3ccc4[nH]ncc4c3c3c2CCCC3)cc1F
inactive: DU-145 prostate 38.6% | K-562 leukemia 30.2% | MALME-3M melanoma 28.3% | MDA-MB-231 breast 37.6% | SF-268 CNS 39.9% | SF-295 CNS 37.8% | SF-539 CNS 24.5% | UACC-257 melanoma 26.6% | M14 melanoma 24.9%
active: RXF 393 renal -13%

CCOC(=O)N(O)c1ccc(/C=C/c2ccccc2)cc1
active: UACC-257 melanoma -40.5% and -36.8%
inactive: DU-145 prostate 65.7% and 61.4% | K-562 leukemia 39.9% and 40.3% | MALME-3M melanoma 96.6% and 117% | MDA-MB-231 breast 67.3% and 54% | RXF 393 renal 76.8% and 69.1% | SF-268 CNS 86.3% and 81.3% | SF-295 CNS 41.7% and 11.4% | SF-539 CNS 96.5% and 85.1% | M14 melanoma 66.7% and 58.8%

CCOC(=O)C1=C(C)N=C2SC=C(c3ccc(F)cc3)N2[C@H]1c1cn(-c2ccccc2)nc1-c1ccc(Cl)cc1
inactive: DU-145 prostate 104% | K-562 leukemia 102% | MALME-3M melanoma 100% | MDA-MB-231 breast 88.5% | RXF 393 renal 97.1% | SF-268 CNS 92.4% | SF-295 CNS 99% | SF-539 CNS 101% | UACC-257 melanoma 81.5% | M14 melanoma 98.6%

CCCCC(NC(=O)CN1C(=O)/C(=C/C(C)=C/c2ccccc2)SC1=S)C(=O)O (centres undefined)
inactive: DU-145 prostate 111% | K-562 leukemia 107% | MALME-3M melanoma 91.8% | MDA-MB-231 breast 92.7% | RXF 393 renal 105% | SF-268 CNS 100% | SF-295 CNS 95% | SF-539 CNS 101% | UACC-257 melanoma 104% | M14 melanoma 96.6%

CN(Cc1ccccc1)c1nc(Cl)c(C2CC(c3ccc4c(c3)OCO4)=NN2c2cc(Cl)cc(Cl)c2)s1 (centres undefined)
inactive: DU-145 prostate 101% | K-562 leukemia 90.2% | MALME-3M melanoma 95% | MDA-MB-231 breast 101% | RXF 393 renal 109% | SF-268 CNS 94.8% | SF-295 CNS 93.8% | SF-539 CNS 103% | UACC-257 melanoma 106% | M14 melanoma 99.5%

Cn1cc2c(=O)nc3c(-c4nc5ccccc5[nH]4)n[nH]n3c2n1
inactive: DU-145 prostate 71.8% | K-562 leukemia 61.1% | MALME-3M melanoma 74.1% | MDA-MB-231 breast 100% | RXF 393 renal 78.1% | SF-268 CNS 74.2% | SF-295 CNS 106% | SF-539 CNS 97% | UACC-257 melanoma 72.9% | M14 melanoma 75.8%

N=c1c2c(-c3ccccc3)c(-c3ccccc3)oc2ncn1NC(=O)c1cccnc1
inactive: DU-145 prostate 106% | K-562 leukemia 87.8% | MALME-3M melanoma 114% | MDA-MB-231 breast 102% | RXF 393 renal 117% | SF-268 CNS 106% | SF-295 CNS 101% | SF-539 CNS 97.2% | UACC-257 melanoma 105% | M14 melanoma 105%

CCOC(=O)c1nc2c3ccccc3cnn2c1C(=O)c1ccc(OC)cc1
inactive: DU-145 prostate 105% | K-562 leukemia 96.9% | MALME-3M melanoma 102% | MDA-MB-231 breast 81.7% | RXF 393 renal 106% | SF-268 CNS 103% | SF-295 CNS 98.7% | SF-539 CNS 97.7% | UACC-257 melanoma 95.4% | M14 melanoma 101%

O=C1C(c2c[nH]c3ccccc23)=C(c2coc3cc(Br)ccc23)C(=O)N1O
inactive: DU-145 prostate 107% | K-562 leukemia 93.8% | MALME-3M melanoma 107% | MDA-MB-231 breast 85.9% | RXF 393 renal 105% | SF-268 CNS 98.6% | SF-295 CNS 95.3% | SF-539 CNS 106% | UACC-257 melanoma 100% | M14 melanoma 101%

COc1cc(C(=O)c2ccccc2C(=O)O)c(OC)c2c1CCCC2
inactive: DU-145 prostate 99% and 106% | K-562 leukemia 85.7% and 84.7% | MALME-3M melanoma 90.5% and 97.3% | MDA-MB-231 breast 87.8% and 101% | RXF 393 renal 107% and 100% | SF-268 CNS 92.5% and 101% | SF-295 CNS 97% and 102% | SF-539 CNS 97.3% and 103% | UACC-257 melanoma 95.9% and 99.5% | M14 melanoma 94.4% and 97.6%

O=C(NNC(=S)Nc1ccccc1)c1ccncc1
inactive: DU-145 prostate 115% | K-562 leukemia 106% | MALME-3M melanoma 108% | MDA-MB-231 breast 111% | RXF 393 renal 114% | SF-268 CNS 105% | SF-295 CNS 110% | SF-539 CNS 100% | UACC-257 melanoma 110% | M14 melanoma 107%

CCN1C(=S)N(CC)C2C1NC(=S)N2/N=C/C=C/c1ccccc1 (centres undefined)
inactive: DU-145 prostate 30.6% | K-562 leukemia 15.5% | MALME-3M melanoma 28% | MDA-MB-231 breast 52.7% | SF-268 CNS 55.6% | SF-295 CNS 19.6% | SF-539 CNS 11.4% | UACC-257 melanoma 41.7% | M14 melanoma 24.8%
active: RXF 393 renal 2.31%

C=C1C(=O)O[C@H]2[C@H]1CC/C(COC(=O)NCCCCNC(=O)OC/C1=C/CC[C@@]3(C)O[C@H]3[C@H]3OC(=O)C(=C)[C@@H]3CC1)=C\CC[C@@]1(C)O[C@@H]21
active: K-562 leukemia 4.14% | MALME-3M melanoma -39.3% | RXF 393 renal -30.2% | SF-539 CNS -23.6% | UACC-257 melanoma 2.94%
inactive: DU-145 prostate 45.8% | MDA-MB-231 breast 24% | SF-268 CNS 48.7% | SF-295 CNS 99% | M14 melanoma 11.5%

COC1=CC(=O)C(OC)=C(O)C1=O
inactive: DU-145 prostate 109% | K-562 leukemia 103% | MALME-3M melanoma 97.7% | MDA-MB-231 breast 100% | RXF 393 renal 104% | SF-268 CNS 107% | SF-295 CNS 102% | SF-539 CNS 92.4% | UACC-257 melanoma 97.4% | M14 melanoma 97.2%

CC1(C)C(N)=Nc2cc(OCCCN3Cc4ccc(OCCc5cn(CC(=O)N6CCC(CCN7CCCC7)CC6)nn5)cc4C3)c(OCC3CC3)cc21
inactive: DU-145 prostate 111% | K-562 leukemia 88% | MALME-3M melanoma 106% | MDA-MB-231 breast 112% | RXF 393 renal 113% | SF-268 CNS 86% | SF-295 CNS 100% | SF-539 CNS 97% | UACC-257 melanoma 112% | M14 melanoma 108%

CC(C)(C)c1cc(C(C)(C)c2ccccc2)cc(Cc2cc(C(C)(C)c3ccccc3)cc(C(C)(C)C)c2O)c1O
inactive: DU-145 prostate 123% | K-562 leukemia 48% | MALME-3M melanoma 97.4% | MDA-MB-231 breast 105% | RXF 393 renal 95.5% | SF-268 CNS 98.4% | SF-295 CNS 116% | SF-539 CNS 101% | UACC-257 melanoma 105% | M14 melanoma 116%

COc1cc2c(cc1OCCCOC1=C=C=C(c3ccc4c(c3)c3cc(-c5ccc(OCCCOc6cc7c(cc6OC)C(=O)N6CCC[C@H]6C=N7)cc5)ccc3n4S(=O)(=O)c3ccc(C)cc3)C=C1)N=C[C@@H]1CCCN1C2=O
inactive: MALME-3M melanoma 240% | MDA-MB-231 breast 23.3% | SF-539 CNS 13.3% | UACC-257 melanoma 52.6% | M14 melanoma 22.2%
active: DU-145 prostate -66.5% | K-562 leukemia 8.45% | SF-268 CNS -41.8% | SF-295 CNS -26%
